Measured values as given in PubChem BioAssay (NCATS).
Records with an inconclusive call do not appear. Active and inactive are the calls of the source. Calls come from the whole dose curve; as a rule, active = well fitted curve in the direction sought with a large enough effect; inconclusive = small, poorly fitted or top-dose-only effect, or another doubt; inactive = no such curve, though single readings can be large; an effect the other way counts as inactive or inconclusive.

What was measured:
[1] = target: Cellular tumor antigen p53 (Homo sapiens) (UniProt P04637); experiment: Primary qHTS for small molecule compounds that upregulate eGFP-tagged delta133p53alpha (in N-terminal) cells. (AID 2060322); settings: NCI-H358 eGFP-delta133p53alpha fluorescence, 24 h; activation: active compounds read high;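 note: cells pre-induced with doxycycline then dosed without doxycycline; series mostly up to about 56 µM; 0% = DMSO vehicle and 100% = reference activator; nearly all actives have a fitted effect of over 75% in size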
Sequence of Cellular tumor antigen p53 (Homo sapiens) (P04637 whole entry, looked up): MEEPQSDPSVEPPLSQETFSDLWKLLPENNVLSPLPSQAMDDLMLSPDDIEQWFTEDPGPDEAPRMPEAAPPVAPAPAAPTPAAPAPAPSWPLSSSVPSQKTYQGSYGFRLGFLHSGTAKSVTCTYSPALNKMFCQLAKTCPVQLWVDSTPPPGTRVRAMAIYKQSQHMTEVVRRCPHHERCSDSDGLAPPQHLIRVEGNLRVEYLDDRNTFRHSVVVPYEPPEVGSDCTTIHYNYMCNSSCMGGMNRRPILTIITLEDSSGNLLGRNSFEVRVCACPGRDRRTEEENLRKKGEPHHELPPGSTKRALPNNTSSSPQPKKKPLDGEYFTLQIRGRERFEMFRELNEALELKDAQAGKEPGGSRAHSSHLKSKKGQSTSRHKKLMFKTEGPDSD
Outline: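 NCI-H358 cells pre-induced 24 h with 10 ng/ml doxycycline for eGFP-delta133p53alpha, plated dox-free and exposed 24 h at 37C to titrated compounds. Fixed, Hoechst-stained; gated GFP peak intensity by laser scanning cytometry, normalized to DMSO (0%) and 57.5 uM 5-azacytidine (100%).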

[2] = target: Aldehyde dehydrogenase, mitochondrial (Homo sapiens) (UniProt P05091); experiment: qHTS for Inhibitors of the Aldehyde Dehydrogenase Family (ALDH2) Primary screen (AID 2061308);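 note: plate controls were vehicle for no effect and reference inhibitor for full effect; nearly all actives have a fitted effect of over 55% in size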
[3] = target: Retinaldehyde dehydrogenase 3 (Homo sapiens) (UniProt P47895); experiment: qHTS for Inhibitors of the Aldehyde Dehydrogenase Family (ALDH1A3) Primary screen (AID 2061315);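 note: plate controls were DMSO vehicle for no effect and reference inhibitor for full effect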

C[C@@H]1O[C@@H](OC[C@H]2O[C@@H](OC(CCCCc3ccc(O)cc3)CCc3ccc(O)cc3)[C@H](O)[C@@H](O)[C@@H]2O)[C@H](O)[C@H](O)[C@H]1O (some centres not stated)
inactive: activation [1] 6.11% | Potency [2] | Potency [3]

C[C@H](N)C(=O)N[C@@H](Cc1ccc(O)cc1)C(=O)N1CCC[C@H]1C(=O)NCC(=O)N[C@@H](CCCCN)C(=O)N[C@@H](Cc1ccccc1)C(N)=O
inactive: activation [1] -5.67% | activity change, negative = inhibition [2] 4.44% [at 11.2 µM] | activity change, negative = inhibition [3] -9.63% [at 11.2 µM]

C=C1CC[C@@H]2[C@](C)(CO[C@@H]3O[C@H](CO)[C@@H](O)[C@H](O)[C@H]3O)[C@H](O)CC[C@@]2(C)[C@@H]1C/C=C1/C(=O)OC[C@H]1O
inactive: activation [1] -8.93% | Potency [2] | Potency [3]

O=C1NCc2nc3ccccc3c(=O)n2C1Cc1c[nH]c2ccccc12 (configuration not stated)
inactive: activation [1] -7.63% | Potency [2] | Potency [3]

C[C@@H]1O[C@@H](O[C@@H]2[C@@H](O)[C@H](O[C@@H]3[C@@H](O)[C@@H](O)[C@H](O[C@H]4[C@H](OC(=O)[C@]56CCC(C)(C)C[C@H]5C5=CCC7[C@@]8(C)C[C@H](O)[C@H](O[C@@H]9O[C@H](C(=O)O)[C@@H](O)[C@H](O)[C@H]9O)[C@@](C)(CO)C8[C@H](O)C[C@@]7(C)[C@]5(C)CC6)OC[C@H](O)[C@@H]4O)O[C@H]3C)OC[C@H]2O)[C@H](O)[C@H](O)[C@H]1O (some centres not stated)
inactive: activation [1] -0.763% | activity change, negative = inhibition [2] 10.8% [at 11.2 µM] | activity change, negative = inhibition [3] 15.6% [at 11.2 µM]

O=C(Nc1ccn(Cc2c(F)cccc2C(F)(F)F)n1)c1c(F)cccc1F
inactive: activation [1] 1.67% | Potency [2] | Potency [3]

COc1cc(Cc2cnc(N)nc2N)c(C(C)C)cc1OC
inactive: activation [1] -15.2% | Potency [2] | Potency [3]

C=C1CCC2C(C)(C(=O)OC)CCCC2(C)C1CCC(C)CC(=O)O (configuration not stated)
inactive: activation [1] -13% | Potency [2] | Potency [3]

CC1OC(OC2C(C)OC(OC3C(OC(=O)C45CCC(C)(C)CC4C4=CCC6C7(C)CCC(OC8OC(C(=O)O)C(O)C(O)C8OC8OC(CO)C(O)C(OC9OC(C)C(O)C(O)C9O)C8O)C(C)(CO)C7CCC6(C)C4(C)CC5)OC(CO)C(O)C3O)C(O)C2O)C(O)C(O)C1O (configuration not stated)
inactive: activation [1] 13.4% | activity change, negative = inhibition [2] -1.8% [at 11.2 µM] | activity change, negative = inhibition [3] -5.04% [at 11.2 µM]

CCC(=O)N[C@@H]1Cc2ccccc2[C@H](c2ccccc2)C1
inactive: activation [1] -0.333% | Potency [2] | Potency [3]

CC[C@@H](C)[C@H]1C(=O)O[C@H](C(C)C)C(=O)N(C)[C@@H](C(C)C)C(=O)O[C@H](C(C)C)C(=O)N(C)[C@@H](C(C)C)C(=O)O[C@H](CC(C)C)C(=O)N1C
inactive: activation [1] 22.3% | Potency [2] | Potency [3]

C/C=C/C=C/C(O)=C1/C(=O)[C@]2(C)C(=O)[C@@](C)(O)[C@H]1[C@H]([C@@]1(C)OC(=O)C(C)=C1O)[C@H]2C(=O)CC/C=C/C
inactive: activation [1] -10.7% | Potency [2] | Potency [3]

C#CCCCn1cc(-c2cccc3c2N[C@H](C)CC(=O)N3)cn1
inactive: activation [1] 8.93% | Potency [2] | Potency [3]

CC(C)=CCc1cc(O[C@@H]2O[C@H](CO[C@@H]3OC[C@](O)(CO)[C@H]3O)[C@@H](O)[C@H](O)[C@H]2O)ccc1O
inactive: activation [1] 22.1% | Potency [2] | Potency [3]

CCNC1(C(N)=O)CN(c2nc(C)nc3c(-c4ccc(Cl)cc4)c(-c4ccccc4Cl)nn23)C1
inactive: activation [1] -0.333% | Potency [2] | Potency [3]

C[C@@H]1O[C@@H](O[C@H]2[C@H](O)[C@@H](C(=O)O)O[C@@H](O[C@H]3CC[C@@]4(C)C(CC[C@]5(C)C4CC=C4C6CC(C)(C)CC[C@]6(C(=O)O)CC[C@]45C)C3(C)C)[C@@H]2O[C@@H]2O[C@H](CO)[C@@H](O)[C@H](O)[C@H]2O)[C@H](O)[C@H](O)[C@H]1O (some centres not stated)
inactive: activation [1] -2.29% | Potency [2] | Potency [3]

C=C1CCC2C(C)(C)C(O)CCC2(C)C1CCC(C)CCOC(=O)CCC(=O)O (configuration not stated)
inactive: activation [1] -3.82% | Potency [2] | Potency [3]

COc1ccc2c(NC(=O)Nc3cccc(C(F)(F)F)n3)ccnc2c1
inactive: activation [1] 16.1% | Potency [2] | Potency [3]

CCCCC(=O)N(Cc1ccc(-c2ccccc2-c2nn[nH]n2)cc1)C(C(=O)O)C(C)C (configuration not stated)
inactive: activation [1] 0% | Potency [2] | Potency [3]
